Compounds without any hit were thinned out: in the full panel of roughly 83,000, 20% have a hit.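 Interpretation: 100, growth as untreated; towards 0, rising growth inhibition; 0, no net growth; 0 to -100, cell death. Compounds scoring below 10 were considered active.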 Unmarked numbers belong to inactive results. Active and inactive are the calls of the source.

This experiment relates to K-562 leukemia. The experiment is described as follows: NCI-60 one-dose screen, 48 h (100 = growth as untreated, 0 = no growth, -100 = all killed). As to conditions: 10 µM unless noted.
Consider `COc1ccc(/C(C)=N/NS(=O)(=O)c2ccc(C)cc2)cc1OC`, for which the growth was 111%.

Regarding `C[C@@H]1C(=O)N(C[C@@H](Cc2ccccc2)NC(=O)OCc2ccccc2)[C@]1(Cc1ccccc1)C(=O)OCc1ccccc1`, the growth is 36.5%.

As for `NC(=Nc1ccc(N)cc1)C(N)=Nc1ccc(N)cc1`, the growth was 81.7%.

As to `N#Cc1c(NC(=O)c2ccccc2I)sc2c1CCCC2`, the growth is 14.8%.

On to `Cc1ccc(Nc2ccc(Nc3ccc(C)cc3S(=O)(=O)O)c3c2C(=O)c2ccccc2C3=O)c(S(=O)(=O)O)c1`, for which the growth was 100%.

On to `C=C1C(=O)O[C@H]2[C@H]1CC/C(Cn1cc(CNCCc3c[nH]c4ccc(Cl)cc34)nn1)=C\CC[C@@]1(C)O[C@@H]21`, for which the growth was 2.7% (active).

In the case of `Cn1cc(Nc2nccc(-c3ccc(N4CCCC4)c(C#N)c3)n2)cn1`, the growth was 9.73% (active).

As to `CSc1ncc(C)c(Nc2ccc(Cl)cc2)n1`, the growth was 94%.

Consider `COc1cc(/C=C2\C=C(c3ccccc3)N(CCc3ccccc3)C2=O)cc(OC)c1OC`, for which the growth is 94.2%.

Consider `O=c1cc(-c2ccc(OCc3ccccc3)cc2)oc2c(I)c(OCc3ccccc3)cc(OCc3ccccc3)c12`, for which the growth was 84.3%.

For `CC(=O)Nc1nccs1`, the growth was 110%.

In the case of `N[C@H]1CCC[C@@H]1NCCCCN1C(=O)c2cccc3cccc(c23)C1=O`, the growth is 65.9%.

`N=C(N)c1ccc(-c2ccc(-c3ccc(Cl)cc3Cl)o2)nc1`: the growth is 1.13% (active).

`O=C1N/C(=N/O)S/C1=C/c1cn(-c2ccccc2)nc1-c1ccccc1`: the growth was 94.2%.

As for `C[C@@H]1CC[C@@H]2[C@@H]1[C@H](OC(=O)c1ccc3ccccc3c1)[C@]1(C3CCCCC3)C[C@@H](OC(=O)CO)[C@@]2(C)O1`, the growth is 39.6%.

Turning to `CN(C)c1ccc(C#Cc2c(F)cccc2Cl)cc1`, the growth is 95.5%.

In the case of `CCCN1CCN(c2ccc3nc(-c4ccc5nc(-c6cc(OC)c(OC)c(OC)c6)[nH]c5c4)[nH]c3c2)CC1`, the growth was 59.5%.

`O=C(NCCOCCOCCOCCNC(=O)c1cc2c(o1)C(=O)c1ccccc1C2=O)NC12CC3CC(CC(C3)C1)C2`: the growth was 7.09% (active).

In the case of `COc1cc2c(cc1OC)-c1ccc3cc4c(cc3c1N(CCN(C)C)C2)OCO4`, the growth was 2.7% (active).

For the compound `O=C(NC(=S)Nc1ccc(-c2nc3ccccc3[nH]2)cc1)c1ccc2ccccc2c1`, the growth is 59.9%.

Regarding `CC[C@@H](C[C@H](CCO)c1ccccc1)c1cc2ccccc2o1`, the growth is 77.7%.

Consider `NC(N)=N/N=C/c1ccc(Br)cc1`, for which the growth is 4.4% (active).

In the case of `CN(C)CCOC(=O)Nc1ccc(Cl)cc1`, the growth was 90.5%.

In the case of `O=C(/C=C/C12c3ccccc3C(c3ccccc31)C1C(=O)N(c3ccc(Cl)cc3)C(=O)C12)c1ccccn1` (centres undefined), the growth is 4.62% (active).

As for `OC(c1cccc(OCc2ccccc2)c1)c1nnc(-c2ccccc2)o1` (centres undefined), the growth was 91%.

For the compound `O=C1N(c2ccccc2)C(=S)N[C@]12[C@H](c1ccccc1)C1CCCN1[C@]21C(=O)NC2C=CC(Cl)=C[C@H]21` (some centres undefined), the growth is 81.5%.

As to `COC(=O)/C(=C\c1ccc(OC)cc1)C(=O)N1c2ccccc2Sc2ccccc21`, the growth was 11.1%.

With `Cc1ccc(S(=O)(=O)Nc2sccc2-c2nc(-c3ccccc3)no2)cc1`, the growth was 103%.

Regarding `CCNCCNc1cc(-c2ccc(C(F)(F)F)cc2)c(C#N)c2nc3cc(Cl)c(Cl)cc3n12`, the growth was -63.7% (active).

As for `COc1ccc(/C=C(\C#N)n2nnc3ccccc32)cc1`, the growth was 15%.

For the compound `CC(C)n1nc(C#Cc2cccc3cc(-c4cccc(C(F)(F)F)c4)ncc23)c2c(N)ncnc21`, the growth was 2.23% (active).

For `COC(=O)CNC(=O)C(=O)c1c(O)c(O)c(C(C)C)c2cc(C)c(-c3c(C)cc4c(C(C)C)c(O)c(O)c(C(=O)C(=O)NCC(=O)OC)c4c3O)c(O)c12`, the growth was 14.7%.

On to `NC(=O)c1c(NC(=O)c2ccc(C(F)(F)F)cc2Cl)sc2c1CCC(=O)C2`, for which the growth is -11.7% (active).

Turning to `C[C@@H](C[C@H](CCOCc1cccnc1)c1ccccc1)c1cc2ccccc2o1`, the growth was 81.5%.

Turning to `CCn1c(Sc2nnc(Nc3ccccc3)s2)nc2c1c(=O)n(C)c(=O)n2C`, the growth is 114%.

Take `Cc1cc(Cl)nc(N(CCCNc2ccnc3cc(Cl)ccc23)Cc2ccccn2)n1`: the growth is 4.3% (active).

Take `OC(CBr)c1ccnc2ccccc12` (centres undefined): the growth was 92%.

Take `COc1cc(C2C=C(c3cccc(NC(C)=O)c3)Nc3ncnn32)cc(OC)c1OC` (centres undefined): the growth is 23.6%.

For the compound `CCCCOC(=O)c1ccc(NC(=O)C(C)N2CCOCC2)cc1` (centres undefined), the growth is 91.1%.

(Values after PubChem BioAssay (NCI).)
